Rows were chosen to be rich in hits. Some 7% of all compounds tested hit in one or more screens of this group.
ATXN2 expr inh = inhibitors of ATXN2 expression. HEK-293 ATXN2-luciferase reporter, luminescence, 24 h. Potency, µM (top dose mostly 57 µM), for the others: top-dose activity change, negative = inhibition, usual class: inhibitors. 0.72% of 360,000 active. AID 1745845; also: potency is read from the fitted curve at half-maximal effect; % is scaled to controls: 0 for no effect and ±100 for the full control effect; nearly all actives have a fitted effect of over 55% in size
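qHTS (up to 57 uM final) was run with 24 h compound exposure of reporter cells at 37 °C. Each well was multiplexed: SteadyGlo luminescence measured ATXN2-luciferase expression after a fluorogenic Gly-Phe-AFC viability readout (25 uM final).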
DRD3 agonist = activates the human D3 dopamine receptor; P35462; D3R DiscoveRx beta-arrestin cells, luminescence, 90 min; max activation, %; 0.58% of 410,000 active; AID 652048; in the data active = max activation above about 30%; also: 0% is about no effect
Target sequence (P35462 whole entry, looked up): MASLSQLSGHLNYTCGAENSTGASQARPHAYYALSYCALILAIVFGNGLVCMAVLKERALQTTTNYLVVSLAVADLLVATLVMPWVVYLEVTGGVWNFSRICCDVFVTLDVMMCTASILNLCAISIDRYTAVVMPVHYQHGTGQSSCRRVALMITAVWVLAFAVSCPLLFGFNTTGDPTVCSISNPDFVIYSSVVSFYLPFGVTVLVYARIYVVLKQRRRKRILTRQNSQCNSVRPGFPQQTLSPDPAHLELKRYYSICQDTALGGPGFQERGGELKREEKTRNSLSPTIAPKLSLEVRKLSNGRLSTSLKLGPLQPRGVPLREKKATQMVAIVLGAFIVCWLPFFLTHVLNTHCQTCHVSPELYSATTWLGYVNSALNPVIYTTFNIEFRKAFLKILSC
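Agonist mode: compounds and dopamine controls were applied to plated cells for 90 min at 37 degrees C after an overnight attachment at 1500 cells/well. Luminescent read-out followed 30 - 60 minutes at room temperature with DiscoveRx detection reagent.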
Integrin act MD = activators of alpha7 integrin expression for muscular dystrophy; 0.064% of 350,000 active; AID 624291; Potency, µM (highest dose often 38.3 µM), without a hit: at the highest dose activation, usual class: activators; alpha7betagal myoblasts, beta-gal FDG fluorescence, 48 h;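 also: potency is read from the fitted curve at half-maximal effect; 100% = response of the positive control SU9516; nearly all actives have a fitted effect of over 60% in size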
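Alpha7betagal+/- myoblasts (passage 13) were plated 16-24 hr, then exposed to compounds (1:260 dilution of DMSO stock) for 48 hours at 37C. After MPER lysis, β-galactosidase reporter activity was read as FDG fluorescence (ex 480/em 540) after 30 minutes.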
ATXN viability = reduces viability in counter-screen for ATXN expression inhibitors; S2 cells (HEK-293 line with an ATXN2-luciferase reporter) viability, CellTiter-Fluor protease fluorescence, 24 h; Potency, µM (series often up to 56.7 µM), usual class: cytotoxic; 0.49% of 400,000 active; also: potency is read from the fitted curve at half-maximal effect; nearly all actives have a fitted effect of over 40% in size
DRD3 antagonist = blocks the human D3 dopamine receptor. P35462. 2.5% of 360,000 active. max response, negative = inhibition, %. D3R cells, DiscoveRx beta-arrestin luminescence, antagonist mode; stronger effect = lower value; in the data active = max response below about -50%; inconclusive = no clear call, values can overlap the other calls; also: % is scaled to controls: 0 for no effect and ±100 for the full control effect
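Cells expressing the human receptor were seeded at 1500 cells/well, incubated overnight at 37 degrees C in 5% CO2, then exposed to library compounds with dopamine controls for 90 minutes at 37 degrees C before luminescent detection.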
IL1B secr inh = inflammasome signaling inhibition, IL-1 beta readout; activity change, % at 57.5 µM; THP-1 LPS/ATP IL-1B secretion, AlphaLISA, 16 h; stronger effect = lower value; 4.7% of 360,000 active; AID 743279; in the data active = activity change below about -50%; inconclusive = mostly about -30% to -49%; also: % is scaled to controls: 0 for no effect and ±100 for the full control effect
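Secreted IL-1B measured by AlphaLISA bead assay after 16 h compound exposure of THP-1 cells; compounds (final up to 57.5 uM) added 1 h before LPS (250 ng/mL) and ATP (1.25 mM) stimulation; lower signal means less secretion.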
An asterisk follows results filed as active; i = inactive; ? = inconclusive; / = not tested or not shown; [ ] = remark or other dose. Unless noted, calls follow the shape of the dose curve; as a rule, active = well fitted curve in the direction sought with a large enough effect; inconclusive = small, poorly fitted or top-dose-only effect, or another doubt; inactive = no such curve, though single readings can be large; an effect the other way counts as inactive or inconclusive.

SMILES	ATXN2 expr inh	DRD3 agonist	Integrin act MD	ATXN viability	DRD3 antagonist	IL1B secr inh
O=C1CCC([N+](=O)[O-])C(c2ccc3c(c2)OCO3)N1 (centres undefined)	14%	8	-6%	/	-3	0
Cn1nnc2cc(NC(=O)NCc3ccc4c(c3)OCO4)ccc21	5%	-20	14%	i	-90*	?
COc1ccc(/C=C2\SC(=S)N(CCC(=O)NCCCN3CCOCC3)C2=O)cc1	32%	-26	-34%	?	8	-66*
CC12CC3(C)CC(C)(C1)CC(C(=O)NCCc1ccc(S(N)(=O)=O)cc1)(C2)C3	1%	1	?	i	-4	19
COc1cccc(NC(=O)CN(C)S(=O)(=O)c2cccs2)c1	6%	9	/	i	/	/
CCCCc1c(-c2ccccc2OC)ncn1CCc1ccccc1OC	?	0	/	32µM*	37	-100*
CCCC(=O)Nc1ccc2c(c1)nc(CN1CCCC1)n2C	2%	-5	-39%	i	0	17
Cc1ccccc1N(C(=O)c1snc(C(N)=O)c1N)C(C)C(=O)NC1CCCCC1 (centres undefined)	0%	1	1%	?	10	-2
Cc1cc(=O)oc2cc(OCc3ccc(C(=O)N4CCN(c5ccccc5)CC4)cc3)ccc12	3%	26	1%	i	15	-7
Cc1cccc(N2CCN(CC(=O)NCc3ccc(Cl)cc3)CC2)c1C	-12%	-17	24%	i	-10	-64*
O=C(Nc1nc2ccccc2n1CCN1CCOCC1)c1cccc([N+](=O)[O-])c1	22µM*	/	/	/	/	/
O=C(NCC(c1ccco1)N1CCCCC1)c1cc2c(s1)CCCC2 (centres undefined)	6%	-24	-4%	i	-75*	16
Cc1ccc(NC(=O)CN(C)C(=O)c2ccccc2Cc2ccccc2)cc1	-1%	-10	7%	i	2	-58*
O=Cc1ccc2noc(-c3ccc(F)cc3)c2c1	29%	-2	29%	i	18	-19
C/C(=N\NC(=O)c1cc(-c2ccc(Br)s2)[nH]n1)c1ccncc1	-18%	-2	2%	i	-2	?
Cc1nnc2n1N=CC=C(c1ccccc1)S2	/	-1	-58%	/	25	-91*
CCOC(=O)C1(CCOc2ccccc2)CCN(Cc2ccc(OCC)c(CO)c2)CC1	-35%	-9	?	?	-3	-24
Cc1ccc(CNC(=O)C(Cc2ccccc2)NS(=O)(=O)c2ccc(Br)s2)cc1 (centres undefined)	-2%	10	-7%	i	10	-75*
O=c1cc2oc3cc(O)c(O)cc3c(-c3ccccc3[N+](=O)[O-])c-2cc1O	/	-9	-4%	16µM*	-30	-7
CCOC(=O)C1(CC2CCCCO2)CCN(Cc2cc3ccccc3[nH]2)CC1 (centres undefined)	-4%	-27	-70%	i	?	-91*
COc1cc(OC)c(NC(=S)Nc2cccc(C)c2)cc1Cl	0%	-3	22%	i	-15	-12
O=C1C=CC2(C=C1)O[C@H](Cc1ccccc1)[C@@H](Cc1ccccc1)O2	?	-30	-51%	3µM*	-109*	-100*
N#Cc1c(N)nc(SCc2ccccc2)c(C#N)c1-c1ccco1	-13%	19	-3%	i	18	-73*
O=C(NCCN1CCOCC1)c1cccc(Cl)c1	-11%	-5	1%	i	2	0
O=C(Nc1nc(-c2ccccn2)cs1)c1cc(S(=O)(=O)N2CCOCC2)ccc1F	-5%	-28	-53%	i	-77*	97
SMILES	ATXN2 expr inh	DRD3 agonist	Integrin act MD	ATXN viability	DRD3 antagonist	IL1B secr inh
Cc1cc(OC(=O)c2cc(-c3ccc4c(c3)OCCO4)on2)ccc1Cl	2%	-10	/	i	/	/
Cc1cccc(NC(=O)c2ccccc2O)c1C	47%	-2	11%	i	8	-61*
O=C(Nc1ccccc1Cl)C1CCCN(c2ncnc3c2nc2n3CCCCC2)C1 (centres undefined)	-26%	9	-26%	?	37	-63*
Cc1noc(C)c1COc1ccc(C(=O)Nc2ccccc2)cc1	9%[11.3 µM]	2	19%	i	-55*	5
N#Cc1ccccc1Sc1ccccc1C(=O)N1CCOCC1	-10%	-2	-8%	i	17	10
O=C(NC1CCCCC1)c1nn2c(C(F)(F)F)cc(-c3ccco3)nc2c1Br	1%	2	-7%	i	6	0
CCN(C(=O)CSc1nnc(C(C)N(C)C)n1-c1ccc(F)cc1)C1CCS(=O)(=O)C1 (centres undefined)	-3%	5	8%	i	-5	11
COc1cc(/C=N/NC(=O)c2ccc(CSc3nncn3C)cc2)ccc1OCC(=O)N1CC(C)OC(C)C1 (centres undefined)	-1%	-7	6%	i	2	35
CCCCNc1cc(C)nc(NCc2ccccc2)n1	?	-11	-64%	?	-63*	-98*
Cc1ccnc(N2C3CCC2CC(O)(c2ccccc2)C3)n1 (centres undefined)	-32%	4	2%	i	-7	13
Cc1ccc(-c2nn(-c3ccccc3)cc2CO)cc1	42%	7	-7%	i	-23	-23
COc1ccc(C(=O)CCC(=O)Nc2ccc(F)cc2F)cc1	11%	-5	/	i	/	/
Cc1c(-c2ccccc2)oc2c(C(=O)OCC(=O)Nc3cccc(F)c3)cccc2c1=O	/	1	25%	i	51	-3
Cc1c(CCOC(=O)c2ccc(Cl)cc2Cl)sc[n+]1CC(=O)c1ccc(Br)cc1	/	-2	-64%	i	-5	?
c1ccc(-c2nnnc3ccccc23)cc1	1%	7	-2%	i	11	20
COc1ccc(CCNc2ncnc3c2cnn3-c2cccc(Cl)c2)cc1	-8%	0	/	i	/	/
CCn1ncc(S(=O)(=O)NCc2ccco2)c1C	-1%	6	-14%	i	8	0
Cc1cc2cc3c(=O)[nH]c(=O)cc-3n(CC(O)C(O)C(O)CO)c2cc1C (centres undefined)	/	-24	-12%	?	-97*	24
CCOC(=O)Cn1nnnc1CN(Cc1ccc(OC)cc1)Cc1cc2cc(CC)ccc2[nH]c1=O	-2%	-1	-2%	i	-23	-89*

Source: PubChem BioAssay (National Center for Advancing Translational Sciences (NCATS))
